Results published in PubChem BioAssay AID2015 (National Center for Advancing Translational Sciences (NCATS), 2009).
The other results are listed elsewhere or left out. Inconclusive results are not listed. Active and inactive are the calls of the source. The call rests on the fitted dose curve; in most records, active means well fitted inhibition curve with a large enough effect; inconclusive means small, poorly fitted or top-dose-only effect; inactive means flat fitted curve, though single readings scatter.

What follows are molecules tested against Galactokinase (Homo sapiens) (UniProt P51570) (assay: Confirmation Assay for Inhibitors of Human Galactokinase (GALK)). Settings: purified GALK, Kinase-Glo ATP depletion luminescence; series mostly up to 115 µM.
Chain of Galactokinase (Homo sapiens) (P51570 whole entry, looked up): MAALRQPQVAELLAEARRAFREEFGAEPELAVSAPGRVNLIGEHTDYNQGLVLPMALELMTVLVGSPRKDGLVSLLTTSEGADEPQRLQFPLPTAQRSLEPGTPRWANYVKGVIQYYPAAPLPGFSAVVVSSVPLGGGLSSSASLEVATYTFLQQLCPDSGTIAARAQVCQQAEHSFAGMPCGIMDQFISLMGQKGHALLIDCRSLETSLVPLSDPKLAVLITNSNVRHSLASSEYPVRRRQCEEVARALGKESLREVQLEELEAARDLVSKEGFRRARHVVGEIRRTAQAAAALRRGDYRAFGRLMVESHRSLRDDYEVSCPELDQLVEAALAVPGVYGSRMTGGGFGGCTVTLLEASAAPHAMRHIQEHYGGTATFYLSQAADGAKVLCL
From the text: NIH Molecular Libraries Probe Production Centers Network [MLPCN] NIH Chemical Genomics Center [NCGC] MLPCN Grant: R03 MH085689-01 Assay Submitter (PI): Kent Lai (University of Utah School of Medicine, 50 N Mario Capecchi Drive, Salt Lake City, UT 84132) NCGC Assay Overview Inherited deficiency of galactose-1-phosphate uridyltransferase (GALT) can result in a potentially lethal disorder called Classic Galactosemia (OMIM 230400). Several lines of evidence indicate that an elevated level of galactose-1-phosphate (gal-1-p), the product of galactokinase (GALK), is a major, if not sole, pathogenic mechanism in patients with classic galactosemia. Therefore, finding inhibitors of GALK is a potential novel therapy for this inherent metabolic disease and is the long term goal of this project. Active compounds observed in the qHTS GALK assay (AID: 1868) were cherry picked and re-screened for validation. GALK (provided by Kent Lai) was assayed using ATP and D-(+)-Galactose (Sigma-Aldrich cat# G0750) as substrates. Promega Kinase-Glo Plus (cat# V3774) technology was used to detect the residual ATP following kinetic reaction. Briefly, the Kinase-Glo Plus contains Ultra-Glo [1] luciferase and D-luciferin which generates a bioluminescence signal from the remaining ATP. Kinase reactions with and without GALK were used as negative and positive controls together with Protein Tyrosine Phosphatase CD45 inhibitor (EMD Bioscience cat# 540215) which is shown to inhibit GALK activity.
NCGC Assay Protocol Summary: Three uL/well of ATP-buffer solution (35 uM ATP, 20mM HEPES pH8.0, 5 mM MgCl2, 60 mM NaCl, 1 mM DTT, 0.01% BSA final concentration) was dispensed into 1536-well, assay plates (Greiner, solid white medium-binding plates) with Aurora Discovery BioRAPTR Flying Reagent Dispenser (FRD; Beckton-Dickenson). Compound and control solution (23 nL) was transferred to the assay plate using the Kalypsys 1536-pin tool apparatus. One uL/well GALK-galactose solution (5 nM GALK, 100 uM galactose, 20 mM HEPES pH8.0, 5 mM MgCl2, 60 mM NaCl, 1 mM DTT, 0.01% BSA final concentration) was then added using the FRD yielding a total kinase reaction volume of 4 uL/ well. After 1 hour of room temperature incubation, 4 uL Kinase-Glo Plus reagent was added for a final assay volume of 8 uL/well. Luminescence was detected with the ViewLux plate reader (Perkin Elmer, Waltham, MA) after 2 min incubation using a 1 sec exposure time and 2x binning.
With `CCS(=O)(=O)C1=NSC2=NC(=O)/C(=C\c3ccc(OS(=O)(=O)c4ccccc4)cc3)C(=N)N21` the Potency was 26.6 µM (active).
In the case of `N#Cc1c(N2CCCCC2)nc(N)c2c(N)nc(SCC(=O)O)cc12`, the Potency is reported as 21.1 µM (active).
In the case of `CCOC(=O)c1c(C)[nH]c2c1-c1ccccc1C(=O)C2=O`, the Potency is reported as 1.68 µM (active).
For `COc1cccc2cc(-c3cc(=O)oc4cc(C)c(O)cc34)oc12`, the Potency was “inactive”.
In the case of `Oc1c(Cl)cc(Cl)c(Cl)c1Cc1c(O)c(Cl)cc(Cl)c1Cl`, the Potency is reported as 21.1 µM (active).
In the case of `N#C/C(=C(/O)Cc1cccc2ccccc12)c1nc2ccccc2s1`, the Potency is reported as 33.5 µM (active).
